Drawing on PubChem BioAssay (NCI), this text covers growth for 32 molecules.

“And” between values parts separate entries of the source, which are not always exact repeats. Identical values can stand only once. The panel holds about 83,000 compounds, 20% with a hit somewhere; the sample as a whole holds those more often.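 How to read the values: 0–100, growth inhibition (40 = 60% inhibited); 0, no net growth; -100 to 0, cell death (-40 = 40% of starting cells died; -100 = all dead).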 The source made the active and inactive calls. How the source made its calls: active means growth percent below 10; inactive means the rest. Where a SMILES comes first, the peptide text is derived from it. The star is where a group is joined. Trt = c1ccc(C(c2ccccc2)(c2ccccc2)*)cc1; Cbz = O=C(OCc1ccccc1)*

The first assay relates to HCT-116 colon. Briefly: NCI-60 one-dose screen, 48 h (100 = growth as untreated, 0 = no growth, -100 = all killed). Conditions: 10 µM unless noted.
Take `CCCCCCCCCCCCCCCCCCOP(=O)([O-])OC1CC[N+](C)(C)CC1`: the growth was 19.5% (inactive) and -41.9% (active).

As to `Cn1c2ccccc2c2nnc(N/N=C/c3ccccn3)nc21`, the growth is 14.4% (inactive).

In the case of `O=[N+]([O-])c1ccc2c(N=Nc3ccc4ccccc4c3O)c(O)cc(S(=O)(=O)O)c2c1`, the growth is 93.3% (inactive).

With `CCC(CCCN(CC)CCc1ccccc1)OC(=O)c1cc(OC)c(OC)c(OC)c1` (stereo not drawn), the growth is 75.3% (inactive).

Take `O=C1c2ccccc2C(=O)N1c1ccccc1`: the growth was 105% (inactive).

Turning to `COC(=O)C(CSC(c1ccccc1)(c1ccccc1)c1ccccc1)NC(=O)C(CC(N)=O)NC(=O)OCc1ccccc1` (stereo not drawn) (Cbz-Asn-Cys(Trt)-OMe; configuration not given here), the growth is 12.7% (inactive).

Consider `O=C(Nc1ccccc1)c1cc(Cl)ccc1O`, for which the growth is 51% (inactive).

Consider `CC1OC(OC2C(OC3CCC4(C)C(CCC5(C)C4CC=C4C6CC(C)(C)CCC6(CO)C(O)CC45C)C3(C)C)OC(C(=O)O)C(OC3OC(COC4OC(CO)C(O)C(O)C4O)C(O)C(O)C3O)C2O)C(O)C(O)C1O` (stereo not drawn), for which the growth is -88% (active).

Regarding `C[N+](C)=c1ccc2nc3c(cc(NCCCNc4cc5oc6cc(=[N+](C)C)ccc-6nc5c5ccccc45)c4ccccc43)oc-2c1`, the growth was -36.9% (active).

Turning to `CCC(CC)COC(=O)c1ccc(O)c(O)c1`, the growth was 72.6% (inactive).

In the case of `O=C(Nc1ccc(F)cc1)ON=C1CCCCC1`, the growth was 99.2% [100 µM] (inactive).

As for `CC1=CC(O)C2CC1C2(C)C` (stereo not drawn), the growth is 103% (inactive).

As to `CCN(CC)CCOc1ccc(-c2nc3cc(Cl)ccc3s2)cc1`, the growth is -69.3% (active).

Regarding `CC(=O)ON=C1C=CC(=C(C#N)c2ccccc2)C=C1`, the growth was -13.1% (active).

On to `O=C1c2ccccc2C(=O)c2sc(Nc3cccc(Cl)c3)nc21`, for which the growth is -29.9% (active).

As for `Cc1ccnc(NC(c2ccccc2)c2ccc3cccnc3c2O)c1` (stereo not drawn), the growth is 31.8% (inactive).

Take `Oc1c(Br)cc(Cl)cc1C(c1cc(Cl)cc(Br)c1O)C(Cl)(Cl)Cl`: the growth is 4.13% (active).

Turning to `CC(=O)Nc1cccc2cc(O)ccc12`, the growth was 85.9% (inactive) and 103% (inactive) and 91.2% (inactive).

For the molecule `Cc1cc(N)c2ccccc2[n+]1CCCCCCCCCC[n+]1c(C)cc(N)c2ccccc21`, the growth was 4.6% (active) and 3.4% (active).

Consider `N#CSCc1ccc(Cl)c(CSC#N)c1`, for which the growth was 13.6% (inactive).

Consider `CNc1ccc(N)cc1`, for which the growth was 107% (inactive).

As to `COc1cc(NS(C)(=O)=O)ccc1Nc1c2ccccc2nc2ccccc12`, the growth was 31% [2.5 µM] (inactive).

For `O=C(O)c1ccc2c3c(ncnc13)-c1ccccc1C2=O`, the growth is 91.2% (inactive).

As for `CCC(=O)Sc1ccccc1C(=O)Nc1ccc(Cl)cc1`, the growth was 25.8% (inactive).

For the molecule `COc1ccc2nc3cc(Cl)ccc3c(NCCNc3c4ccc(Cl)cc4nc4ccc(OC)cc34)c2c1`, the growth was -83.3% (active).

For `N[C@H](C(=O)O)[C@@H]1CC(Cl)=NO1`, the growth is 14.1% [20 µM] (inactive).

Consider `CCOC(=O)c1c(C)[nH]c(CO)c1C`, for which the growth was 100% (inactive).

Staying with this assay, now noted: 100 µM.
For the molecule `O=C(Nc1c(Cl)cccc1Cl)Oc1cccc2cccnc12`, the growth was 8.1% (active).

With `O=C(Nc1cccc(Br)c1)Oc1cccc2cccnc12`, the growth was 1.93% (active).

For the molecule `COc1ccc(-c2cscc2N)cc1`, the growth was 26.4% (inactive).

Regarding `CN(C)C(=O)c1ccc(SC(=S)NCc2ccccc2)cc1`, the growth is -26.2% (active).

Regarding `O=C(O)c1c(Cl)c(Cl)c(Cl)c(Cl)c1-c1c2cc(I)c(=O)c(I)c-2oc2c(I)c(O)c(I)cc12`, the growth is 0.594% (active).

The test system of the next assay is HCC-2998 colon. Described as above. Conditions: 10 µM unless noted.
Regarding `CCCCCCCCCCCCCCCCCCOP(=O)([O-])OC1CC[N+](C)(C)CC1`, the growth is 5.08% (active) and -75.7% (active).

As for `Cn1c2ccccc2c2nnc(N/N=C/c3ccccn3)nc21`, the growth was 34.5% (inactive).

With `O=[N+]([O-])c1ccc2c(N=Nc3ccc4ccccc4c3O)c(O)cc(S(=O)(=O)O)c2c1`, the growth is 94.4% (inactive).

For `CCC(CCCN(CC)CCc1ccccc1)OC(=O)c1cc(OC)c(OC)c(OC)c1` (stereo not drawn), the growth was 96.4% (inactive).

Turning to `O=C1c2ccccc2C(=O)N1c1ccccc1`, the growth is 102% (inactive).

With `COC(=O)C(CSC(c1ccccc1)(c1ccccc1)c1ccccc1)NC(=O)C(CC(N)=O)NC(=O)OCc1ccccc1` (stereo not drawn) (Cbz-Asn-Cys(Trt)-OMe; configuration not given here), the growth is -18.7% (active).

With `O=C(Nc1ccccc1)c1cc(Cl)ccc1O`, the growth was 89.1% (inactive).

`CC1OC(OC2C(OC3CCC4(C)C(CCC5(C)C4CC=C4C6CC(C)(C)CCC6(CO)C(O)CC45C)C3(C)C)OC(C(=O)O)C(OC3OC(COC4OC(CO)C(O)C(O)C4O)C(O)C(O)C3O)C2O)C(O)C(O)C1O` (stereo not drawn): the growth is -81.9% (active).

As for `C[N+](C)=c1ccc2nc3c(cc(NCCCNc4cc5oc6cc(=[N+](C)C)ccc-6nc5c5ccccc45)c4ccccc43)oc-2c1`, the growth is 23.7% (inactive).

`CCC(CC)COC(=O)c1ccc(O)c(O)c1`: the growth was 84.4% (inactive).

Take `O=C(Nc1ccc(F)cc1)ON=C1CCCCC1`: the growth was 106% [100 µM] (inactive).

As to `CC1=CC(O)C2CC1C2(C)C` (stereo not drawn), the growth was 95.4% (inactive) and 112% (inactive).

Turning to `CCN(CC)CCOc1ccc(-c2nc3cc(Cl)ccc3s2)cc1`, the growth is -97.2% (active).

Take `CC(=O)ON=C1C=CC(=C(C#N)c2ccccc2)C=C1`: the growth was 88.3% (inactive).

On to `O=C1c2ccccc2C(=O)c2sc(Nc3cccc(Cl)c3)nc21`, for which the growth is -34.3% (active).

With `Cc1ccnc(NC(c2ccccc2)c2ccc3cccnc3c2O)c1` (stereo not drawn), the growth is 27.3% (inactive).

Consider `Oc1c(Br)cc(Cl)cc1C(c1cc(Cl)cc(Br)c1O)C(Cl)(Cl)Cl`, for which the growth is 16.9% (inactive).

For the molecule `CC(=O)Nc1cccc2cc(O)ccc12`, the growth is 115% (inactive) and 108% (inactive) and 95% (inactive).

`Cc1cc(N)c2ccccc2[n+]1CCCCCCCCCC[n+]1c(C)cc(N)c2ccccc21`: the growth was 0.513% (active).

On to `N#CSCc1ccc(Cl)c(CSC#N)c1`, for which the growth was 51.5% (inactive).

Turning to `CNc1ccc(N)cc1`, the growth is 100% (inactive).

Consider `O=C(O)c1ccc2c3c(ncnc13)-c1ccccc1C2=O`, for which the growth is -58.5% (active).

For `CCC(=O)Sc1ccccc1C(=O)Nc1ccc(Cl)cc1`, the growth was 85.7% (inactive).

For `COc1ccc2nc3cc(Cl)ccc3c(NCCNc3c4ccc(Cl)cc4nc4ccc(OC)cc34)c2c1`, the growth is -82.2% (active).

Consider `N[C@H](C(=O)O)[C@@H]1CC(Cl)=NO1`, for which the growth is 34.7% [20 µM] (inactive).

Turning to `CCOC(=O)c1c(C)[nH]c(CO)c1C`, the growth is 109% (inactive).
